Several values for one entry are separate records, joined by “and”; a condition that tells them apart may be missing. Identical values can stand only once. Activity calls are given as the source filed them. Unless noted, no stated cut-off is given here; in the data, active means inhibition above about 80%; inactive means the rest.
What was measured:
[1] = sensitizers of A549 cells to miR-34 induction, primary screen, imaging, A549 dox-inducible miR-34, nuclei and caspase counts (AID 1347080;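 active means compounds whose cell count with miR-34 switched on is under 0.7 times the count with it off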); details: A549 miR-34 inducible, Hoechst nuclei count, 48 h
[2] = survival rescue of mitochondrial mutant cells in low glucose, primary screen, MELAS cybrids, Rieske KO mouse fibroblasts, CellTiter-Glo (AID 1508586;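 active means mean z-score across replicates of 1.96 or higher in either the MELAS or the Rieske mutant cell line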;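 further: z relative to plate mean and SD of compound and empty wells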)
[3] = target: NAD(+) hydrolase SARM1 (Homo sapiens) (UniProt Q6SZW1); assay: SARM1 TIR NADase inhibitors, cell lysate, NAD-Glo luminescence (AID 1508614;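 active means compound whose remaining NAD level is above about 45 nM, limit read from the data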); details: SAM-TIR HEK293T lysate NADase, at 1 µM, stronger effect = higher value
[4] = target: Mitogen-activated protein kinase 7 (Homo sapiens) (UniProt Q13164); assay: ERK5 transactivation activators in reporter cells, primary screen, cell-based, HTS (AID 1508626;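 active means luciferase signal above three times the same-plate solvent-only control wells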;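 further: luciferase driven by Gal4-ERK5 fusion binding five Gal4 sites before minimal TATA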); details: HeLa Gal4-ERK5 transactivation, 18 h, at 5 µM, stronger effect = higher value
[5] = viability rescue of complex I mutant cybrids, primary screen, cell-based, galactose medium, ATP luminescence (AID 1645843;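 active means z-score of at least 1.8 in each of two replicates, scored against plate mean and spread of sample wells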;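 further: positive z means more ATP and so rescue of galactose-driven cybrid death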); details: complex I mutant cybrid cells, 72 h, stronger effect = higher value
[6] = LFS_MB_P medulloblastoma growth inhibition, cell-based, chromothripsis tumors, cisplatin or BGB combos (AID 1671449); details: LFS_MB_P medulloblastoma cells;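 further: cells exposed for 96 hours; 0% = vehicle DMSO and 100% = killing by high DMSO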
[7] = HDN33 neuroblastoma growth inhibition, cell-based, chromothripsis tumors, cisplatin or BGB combos (AID 1671450); details: HDN33 neuroblastoma cells, stronger effect = higher value;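 further: cells exposed to compound for four days; 0% = vehicle DMSO and 100% = cell killing by high DMSO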
[8] = ICB984 medulloblastoma cell growth inhibition, synergistic combos for chromothripsis tumors, cisplatin or BGB combos (AID 1671451; call rule not given here;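 further: cells exposed for 96 hours before readout; 0% = vehicle DMSO and 100% = killing by high DMSO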); details: ICB984 medulloblastoma cells, drug combinations, stronger effect = higher value
[9] = LFS_MB_1R medulloblastoma cell growth inhibition, synergistic combos for chromothripsis tumors, cisplatin or BGB combos (AID 1671452); details: LFS_MB_1R medulloblastoma cells, stronger effect = higher value;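 further: cells exposed for 96 hours before readout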
[10] = HTB85 osteosarcoma cell growth inhibition, synergistic combos for chromothripsis tumors, BGB or cisplatin IC20 combos (AID 1671453); details: HTB85 osteosarcoma cells, drug combinations, stronger effect = higher value;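 further: cells exposed for 96 hours before readout; 0% = vehicle DMSO and 100% = high DMSO killing control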
[11] = CRL2098 osteosarcoma cell growth inhibition, synergistic combos for chromothripsis tumors, BGB or cisplatin IC20 combos (AID 1671454); details: CRL2098 osteosarcoma cells, drug combinations, stronger effect = higher value;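 further: cells exposed for 96 h before readout; 0% = vehicle DMSO and 100% = killing by high DMSO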
[12] = HD-MB03 medulloblastoma cell growth inhibition, synergistic combos for chromothripsis tumors, BGB or cisplatin IC20 combos (AID 1671455; in the data active means inhibition above about 83%;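 further: 0% = vehicle DMSO and 100% = high DMSO as cytotoxic control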); details: HD-MB03 medulloblastoma cells, stronger effect = higher value
[13] = stronger effect = lower value, cell number ratio, induced over uninduced
[14] = measured here: relative caspase fold change +Dox/-Dox
[15] = measured here: total cells with miR-34 induction, stronger effect = lower value
[16] = measured here: total cells without miR-34 induction
[17] = MELAS cybrid survival, CellTiter-Glo 48 h, stronger effect = higher value
[18] = Rieske KO mouse fibroblast survival, CellTiter-Glo 72 h
[19] = at 0.5 µM, stronger effect = higher value
[20] = measured here: combination with BGB IC20, at 0.005 µM
[21] = measured here: combination with BGB IC40, at 0.005 µM
[22] = measured here: combination with BGB IC40, at 0.05 µM
[23] = measured here: combination with cisplatin, at 0.5 µM, stronger effect = higher value
[24] = measured here: combination with cisplatin, at 5 µM, stronger effect = higher value
[25] = measured here: with BGB IC20 combination, at 0.5 µM
[26] = measured here: with cisplatin IC20 combination, at 0.5 µM
[27] = measured here: 5 uM single agent, at 5 µM
[28] = measured here: combination with cisplatin, at 0.5 µM
[29] = measured here: combination with cisplatin, at 5 µM
[30] = measured here: with BGB IC20, at 0.5 µM
[31] = measured here: with BGB IC20, at 5 µM
[32] = measured here: with cisplatin IC20, at 0.5 µM
[33] = measured here: with cisplatin IC20, at 5 µM
[34] = measured here: combination with BGB at IC20, at 0.5 µM
[35] = measured here: combination with cisplatin at IC20, at 0.5 µM
[36] = measured here: combo with BGB at IC20, at 0.5 µM
[37] = measured here: combo with cisplatin at IC20, at 0.5 µM

Sequence of NAD(+) hydrolase SARM1 (Homo sapiens) (Q6SZW1 whole entry, looked up, the tested form may be a part): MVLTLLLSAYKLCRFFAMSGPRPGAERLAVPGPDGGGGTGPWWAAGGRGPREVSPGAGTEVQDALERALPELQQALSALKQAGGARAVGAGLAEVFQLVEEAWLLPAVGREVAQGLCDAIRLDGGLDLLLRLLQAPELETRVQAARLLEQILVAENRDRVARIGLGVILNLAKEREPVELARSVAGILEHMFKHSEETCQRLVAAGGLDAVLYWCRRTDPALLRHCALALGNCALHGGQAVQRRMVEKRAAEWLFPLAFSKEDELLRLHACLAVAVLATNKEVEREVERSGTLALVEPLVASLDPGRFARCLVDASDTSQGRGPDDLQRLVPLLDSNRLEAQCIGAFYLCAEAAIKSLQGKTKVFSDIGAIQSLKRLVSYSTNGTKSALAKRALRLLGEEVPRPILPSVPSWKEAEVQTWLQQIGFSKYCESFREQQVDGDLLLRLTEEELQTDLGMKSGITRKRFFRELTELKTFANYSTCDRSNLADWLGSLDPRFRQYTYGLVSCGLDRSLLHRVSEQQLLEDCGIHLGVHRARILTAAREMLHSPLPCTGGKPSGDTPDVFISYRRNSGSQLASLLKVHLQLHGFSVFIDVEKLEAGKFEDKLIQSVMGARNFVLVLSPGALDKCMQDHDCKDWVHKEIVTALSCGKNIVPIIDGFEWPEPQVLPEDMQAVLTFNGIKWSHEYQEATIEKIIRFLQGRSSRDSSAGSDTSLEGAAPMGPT
Sequence of Mitogen-activated protein kinase 7 (Homo sapiens) (Q13164 whole entry, looked up, the tested form may be a part): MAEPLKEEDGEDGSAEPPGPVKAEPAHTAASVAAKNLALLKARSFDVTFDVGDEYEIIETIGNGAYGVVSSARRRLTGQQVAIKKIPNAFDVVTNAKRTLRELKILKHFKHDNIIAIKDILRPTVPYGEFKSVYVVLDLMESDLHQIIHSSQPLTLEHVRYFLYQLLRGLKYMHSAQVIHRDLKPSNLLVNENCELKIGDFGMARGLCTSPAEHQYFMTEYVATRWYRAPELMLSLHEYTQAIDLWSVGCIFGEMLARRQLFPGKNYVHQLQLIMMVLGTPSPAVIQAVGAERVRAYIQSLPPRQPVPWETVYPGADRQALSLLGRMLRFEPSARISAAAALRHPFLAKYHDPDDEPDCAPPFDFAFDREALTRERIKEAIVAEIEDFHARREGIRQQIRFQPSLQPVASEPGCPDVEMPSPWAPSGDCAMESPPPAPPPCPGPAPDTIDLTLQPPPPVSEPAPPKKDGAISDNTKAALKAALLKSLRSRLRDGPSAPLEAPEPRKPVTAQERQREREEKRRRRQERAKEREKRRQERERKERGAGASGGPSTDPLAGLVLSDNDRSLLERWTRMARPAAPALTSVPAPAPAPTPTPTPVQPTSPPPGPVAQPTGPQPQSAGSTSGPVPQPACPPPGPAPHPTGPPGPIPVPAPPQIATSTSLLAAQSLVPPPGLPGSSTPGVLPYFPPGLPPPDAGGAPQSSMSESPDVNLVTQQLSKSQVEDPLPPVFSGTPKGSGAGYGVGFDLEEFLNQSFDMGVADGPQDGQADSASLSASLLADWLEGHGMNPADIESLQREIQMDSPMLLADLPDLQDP

CN(C)/N=N/c1nc[nH]c1C(N)=O
fold change [1, 13]: 0.938 (inactive) and 0.895 (inactive)
fold change [1, 14]: 1.29 and 2.08
cell count [1, 15]: 11400 and 9140
cell count [1, 16]: 12200 and 10200
z-score [2, 17]: 0.302 (inactive)
z-score [2, 18]: 0.971
remaining NAD [3]: 10 nM (inactive)
luciferase signal [4]: 28 AU (inactive)
z-score [5]: -1.27 (inactive)
inhibition [6, 19]: -23.9% (inactive) and -10.4% (inactive)
inhibition [6, 20]: 22.6% and -26.8%
inhibition [6, 21]: -4.64% and -12.1%
inhibition [6, 22]: 6.08% and -27.5%
inhibition [6, 23]: -35.1% and -31.1%
inhibition [6, 24]: -14.4% and -39%
inhibition ([7]; BGB combo, at 5 µM): 18.6% and -37%
inhibition ([7]; at 0.5 µM): 0.39% (inactive) and -45.8% (inactive)
inhibition ([7]; cisplatin combo, at 5 µM): 25.6% and -37.1%
inhibition [7, 25]: -1.18% and -51%
inhibition [7, 26]: -5.95% and -47.5%
inhibition ([7]; single agent, at 5 µM): 47.2% and 2.95%
inhibition ([8]; BGB IC20 combo, at 0.005 µM): 0.732% and 6.78%
inhibition ([8]; BGB IC40 combo, at 0.005 µM): -12.9% and -11.7%
inhibition ([8]; BGB IC40 combo, at 0.05 µM): 12.2% and -40.2%
inhibition ([8]; at 0.5 µM): -9.82% (inactive) and -15.2% (inactive)
inhibition ([8]; cisplatin combo, at 0.05 µM): 9.76% and -45.2%
inhibition ([8]; cisplatin combo, at 0.5 µM): -14.5% and -8.2%
inhibition ([8]; cisplatin combo, at 5 µM): -16% and -22.9%
inhibition [8, 27]: -26.7% and -20.4%
inhibition ([9]; at 0.5 µM): -6.85% (inactive) and -29.4% (inactive)
inhibition [9, 22]: -7.35% and -52.3%
inhibition [9, 28]: 9.4% and -47.7%
inhibition [9, 29]: 3.18% and -94.1%
inhibition ([10]; at 0.5 µM): -1.95% (inactive) and -35.1% (inactive)
inhibition [10, 30]: 3.62% and -33.2%
inhibition [10, 31]: -31.2% and -31.5%
inhibition [10, 32]: -17.3% and -45.8%
inhibition [10, 33]: -16% and -61.7%
inhibition ([10]; single agent, at 5 µM): -8.44% and -20.4%
inhibition ([11]; at 0.5 µM): -3.56% (inactive) and -92.1% (inactive)
inhibition [11, 34]: -50.1% and -47.1%
inhibition [11, 35]: 34.4% and -173%
inhibition ([12]; at 0.5 µM): 0.8% (inactive) and -6.95% (inactive)
inhibition [12, 36]: 4.98% and -8.86%
inhibition [12, 37]: -6.17% and -0.723%

Nc1nc2c(ncn2CCC(CO)CO)c(=O)[nH]1
fold change [1, 13]: 0.945 (inactive) and 0.956 (inactive) and 0.874 (inactive)
fold change [1, 14]: 1.67 and 0.466 and 0.841
cell count [1, 15]: 10200 and 9130 and 9970
cell count [1, 16]: 10800 and 9540 and 11400
z-score [2, 17]: -0.249 (inactive) and -1.06 (inactive) and -0.78 (inactive)
z-score [2, 18]: -0.179 and 0.138 and 0.0729
remaining NAD [3]: 10 nM (inactive)
z-score [5]: 0.83 (inactive) and 0.595 (inactive)
inhibition [6, 19]: -31.4% (inactive) and 10.2% (inactive)
inhibition [6, 20]: 18% and -5.86%
inhibition [6, 21]: -15.5% and -23.1%
inhibition [6, 22]: -8% and -22.9%
inhibition [6, 23]: -43% and 6.39%
inhibition [6, 24]: -0.859% and -46.3%
inhibition ([7]; BGB combo, at 5 µM): -37% and 3.74%
inhibition ([7]; at 0.5 µM): -21.5% (inactive) and -13.7% (inactive)
inhibition ([7]; cisplatin combo, at 5 µM): -35.4% and 5.76%
inhibition [7, 25]: -20.3% and -5.75%
inhibition [7, 26]: -28.1% and -7.91%
inhibition ([7]; single agent, at 5 µM): -23.7% and -10.4%
inhibition ([8]; BGB IC20 combo, at 0.005 µM): 6.03% and -7.22%
inhibition ([8]; BGB IC40 combo, at 0.005 µM): -30.8% and -8.59%
inhibition ([8]; BGB IC40 combo, at 0.05 µM): -28.9% and 4.12%
inhibition ([8]; at 0.5 µM): -31.2% (inactive) and -13.2% (inactive)
inhibition ([8]; cisplatin combo, at 0.05 µM): -34.1% and 1.44%
inhibition ([8]; cisplatin combo, at 0.5 µM): -50.7% and 4.42%
inhibition ([8]; cisplatin combo, at 5 µM): -20.3% and -61.9%
inhibition [8, 27]: 6.97% and -17.4%
inhibition ([9]; at 0.5 µM): -19.7% (inactive) and -18.4% (inactive)
inhibition [9, 22]: -23.5% and -18.9%
inhibition [9, 28]: -56.8% and -22.6%
inhibition [9, 29]: -7.78% and -27.3%
inhibition ([10]; at 0.5 µM): -21.5% (inactive) and -5.99% (inactive)
inhibition [10, 30]: -16.4% and -34.5%
inhibition [10, 31]: -7.68% and -31%
inhibition [10, 32]: -24.9% and -1.09%
inhibition [10, 33]: -9.05% and -28%
inhibition ([10]; single agent, at 5 µM): -16.3% and 0.079%
inhibition ([11]; at 0.5 µM): -37% (inactive) and -44.9% (inactive)
inhibition [11, 34]: -37.8% and -1.8%
inhibition [11, 35]: -13.5% and -79.6%
inhibition ([12]; at 0.5 µM): -6.81% (inactive) and 1.52% (inactive)
inhibition [12, 36]: -13.9% and 7.53%
inhibition [12, 37]: -2.89% and -3%

Reference: PubChem BioAssay
